# Hits are enriched below; roughly 4% of the tested compounds scored in any of these assays.
# TWEAK Fn14 block: blocks TWEAK-Fn14 interaction in a reporter cell assay; AID 1159606; 360,000 compounds, 2% hits; TWEAK-stimulated Fn14 reporter cells, luciferase luminescence, 8 h; inhibition, % at 10 µM; in the data active means inhibition above about 50%
# Peg3 prom inh-1: Peg3 promoter activity inhibition; 360,000 compounds, 1.7% hits; AID 588405; HeLa PEG-Prom luciferase reporter, luminescence, overnight; inhibition, % at 20 µM;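 active means inhibition of at least 50% at 20 µM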
# HIF-2a block: HIF-2a inhibition | 786-0 RCC cells HIF-2a reporter, luciferase luminescence, overnight | AID 624352 | inhibition, % at 18.8 µM | 360,000 compounds, 0.72% hits;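 active means inhibition of the luminescence signal of 40% or more relative to plate controls, in a single-dose primary screen at 18.75 µM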
# TROY NFkB inh: inhibitors of TROY-dependent NF-kB signaling. Q293 LMP1-TROYcd NF-kB luciferase reporter, 4 h. inhibition, % at 10 µM. 360,000 compounds, 0.98% hits. AID 1347056;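 active means compounds whose plate-normalised and pattern-corrected inhibition of the luciferase reporter signal at the single screening dose is 50% or more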
# EBV LMP1 NFkB: reduces LMP1-driven NF-kappaB luciferase signal; LMP1-induced NF-kappaB luciferase reporter cells, luminescence; inhibition, % at 12.5 µM; 350,000 compounds, 0.69% hits; in the data active means inhibition above about 41%;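 further: 0% = neutral control wells and 100% = reference inhibitor control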
# MITF TRPM1 inh: reduces MITF-dependent TRPM1 promoter luciferase signal; SK-MEL-5 TRPM1 promoter luciferase, 24 h; inhibition, % at 12.5 µM; 330,000 compounds, 0.83% hits; AID 488899;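 active means mean inhibition across replicates of 60% or more, whatever share of single replicates reaches that level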
# Peg3 prom inh-2: confirmation of Peg3 promoter inhibitors; HeLa PEG-Prom luciferase reporter, luminescence, overnight; inhibition, % at 20 µM; shares compounds with Peg3 prom inh-1; AID 602417; 1,300 compounds, 84% hits;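 active means at 20 µM dose, 40% or more inhibition averaged across four replicates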
# Mdm2 MdmX conf: confirmation of inhibitors of human Mdm2/MdmX interaction, set 2; shares compounds with HIF-2a block; SaOS-2 split-luciferase Mdm2/MdmX complementation, luminescence; inhibition, % at 8 µM; 740 compounds, 99% hits; AID 504601;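 active means mean inhibition of the luminescence signal across two replicates at or above 26 percent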
# Target sequence (O15151 whole entry, looked up): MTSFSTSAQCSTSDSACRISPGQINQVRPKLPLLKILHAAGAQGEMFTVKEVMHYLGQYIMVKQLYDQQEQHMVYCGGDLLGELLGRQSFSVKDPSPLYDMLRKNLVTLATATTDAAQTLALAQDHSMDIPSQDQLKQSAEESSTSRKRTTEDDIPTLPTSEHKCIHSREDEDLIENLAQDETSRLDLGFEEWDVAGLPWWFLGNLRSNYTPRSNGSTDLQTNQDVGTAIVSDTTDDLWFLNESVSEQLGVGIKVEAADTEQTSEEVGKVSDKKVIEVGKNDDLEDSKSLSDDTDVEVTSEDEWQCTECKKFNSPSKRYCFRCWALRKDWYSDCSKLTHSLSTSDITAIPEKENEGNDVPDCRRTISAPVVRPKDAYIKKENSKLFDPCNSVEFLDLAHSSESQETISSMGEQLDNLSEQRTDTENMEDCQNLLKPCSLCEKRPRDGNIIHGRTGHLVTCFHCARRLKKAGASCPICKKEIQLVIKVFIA
# Target sequence (Q00987 whole entry, looked up): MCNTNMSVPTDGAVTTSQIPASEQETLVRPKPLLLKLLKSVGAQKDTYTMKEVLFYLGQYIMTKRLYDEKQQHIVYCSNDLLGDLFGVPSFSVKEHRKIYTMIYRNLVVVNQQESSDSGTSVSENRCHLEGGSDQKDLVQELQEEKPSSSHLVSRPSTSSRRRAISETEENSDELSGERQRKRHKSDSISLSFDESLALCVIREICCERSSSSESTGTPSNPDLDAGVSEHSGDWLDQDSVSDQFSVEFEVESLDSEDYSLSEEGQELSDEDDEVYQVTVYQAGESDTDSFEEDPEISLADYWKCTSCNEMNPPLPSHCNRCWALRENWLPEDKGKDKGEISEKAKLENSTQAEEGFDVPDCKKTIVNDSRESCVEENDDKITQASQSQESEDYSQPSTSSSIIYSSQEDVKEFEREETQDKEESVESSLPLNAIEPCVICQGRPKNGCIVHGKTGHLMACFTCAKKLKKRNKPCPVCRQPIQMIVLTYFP
# HIF-2a conf: confirmation of HIF-2a inhibitors | shares compounds with HIF-2a block | 786-0 RCC cells, HIF-2a luciferase reporter luminescence, overnight | inhibition, % at 18.8 µM | 1,800 compounds, 56% hits;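 active means mean inhibition across four replicates of at least 40 percent at the single tested concentration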
# HIF-1a counter: counter-screen for HIF-2a inhibitors: HIF-1a inhibition in MiaPaCa-2 cells; inhibition, % at 18.8 µM; AID 651589; 1,800 compounds, 72% hits; shares compounds with HIF-2a block; MiaPaCa-2 HIF-1a luciferase reporter, desferoxamine, overnight;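 active means mean inhibition of the reporter signal across four replicates at the single tested dose of 50% or more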
# The depositor's hits bear a star; nt = not tested or not shown.
SMILES,TWEAK Fn14 block,Peg3 prom inh-1,HIF-2a block,TROY NFkB inh,EBV LMP1 NFkB,MITF TRPM1 inh,Peg3 prom inh-2,HIF-2a conf,HIF-1a counter,others
CC1=C(C(=O)OCc2ccc3c(c2)OCO3)C(c2ccccc2)NC(=O)N1 (stereo not drawn),87.4*,51.2*,37.3,58.6*,68.7*,28.2,61.8*,nt,nt,Mdm2 MdmX conf=95.7*
Cc1ccc(-c2nc3ccc(C)cn3c2CC2CCCCC2)cc1,35.0,nt,-121.5,-54.9,nt,nt,nt,nt,nt,
COc1ccc(C(=O)Cn2c(C(=O)/C=C/c3ccccc3)nc3ccccc32)cc1,-20.6,35.2,40.2*,10.7,7.4,35.1,nt,3.0,101.6*,
CCCC(=O)N1CCC1(C)C(=O)Nc1scc(C)c1C#N (stereo not drawn),-2.3,16.7,6.8,5.1,nt,nt,nt,nt,nt,
c1ccc(Cn2ncc3c(N4CCN(C(c5ccccc5)c5ccccc5)CC4)ncnc32)cc1,-16.4,38.2,22.9,21.4,5.9,11.2,nt,nt,nt,
CC(C)CCNC(=O)c1ccc(CSCc2cccc(F)c2)o1,-4.4,6.0,-17.2,12.3,-2.2,14.9,nt,nt,nt,
Cn1nnnc1Sc1ncnc2scc(-c3cccc4ccccc34)c12,60.2*,98.4*,53.0*,29.3,5.0,34.2,97.4*,68.0*,105.0*,
O[C@H]1C[C@H](c2ccc(Cl)cc2)N(CC2CCCCC2)C[C@@H]1n1cc(C2CC2)nn1,-22.8,-31.4,-67.4,-27.9,-3.1,nt,nt,nt,nt,
O=C(Nc1ccccn1)c1cc2ccccc2o1,95.8*,51.4*,44.9*,70.1*,46.3*,62.3*,45.0*,70.5*,60.7*,
NC(=O)c1ccc(Oc2ccc(C(N)=O)cc2)cc1,-3.0,-10.6,14.5,-7.9,-5.3,-8.0,nt,nt,nt,
CC(Nc1nc(-c2ccncc2)nc2ccccc12)c1ccccc1 (stereo not drawn),17.4,28.9,18.1,-2.6,-9.0,-8.2,nt,nt,nt,
Clc1ccc(CSc2nc3ccncc3[nH]2)cc1,12.9,-137.1,-126.0,-52.8,22.0,-25.1,nt,nt,nt,
O=C(O)c1ccc2nc(-c3ccccc3)sc2c1,78.6*,86.8*,78.5*,-11.6,10.7,-25.2,45.9*,61.6*,16.4,
CCOc1ccc(NC(=O)c2ccccn2)cc1,95.2*,66.6*,55.9*,72.2*,65.5*,61.7*,46.4*,70.1*,71.3*,
CC(=O)CSc1ccc(-c2nc3cc(C)c(C)cc3[nH]2)cn1,102.4*,84.5*,67.1*,88.3*,71.7*,82.7*,70.5*,85.0*,99.7*,
O=C(O)c1ccc(N/N=C/c2ccc(OC(=O)c3cccc(Cl)c3)cc2)cc1,-1.2,68.7*,71.9*,53.2*,60.6*,78.0*,64.0*,83.2*,83.4*,
Cc1cccc(/C=N/Nc2ccc3ccccc3n2)c1,92.8*,66.6*,51.9*,84.4*,74.1*,76.2*,69.9*,88.4*,89.7*,
CCc1nc(NCCc2ccccn2)c2nnn(Cc3ccccc3F)c2n1,13.7,20.6,2.4,5.1,0.6,3.3,nt,nt,nt,
CCOc1ccc(CNC(=O)Cn2ccc3cc(S(=O)(=O)N4CCCC4)ccc32)cc1,4.0,-13.3,-8.0,-3.7,-2.1,13.1,nt,nt,nt,
NC(=O)c1ccccc1NC(=O)CCn1c(=S)oc2ccccc21,5.3,4.3,-2.4,-3.2,-3.0,-6.1,nt,nt,nt,
CCOC(=O)C1CCN(C(=O)c2cc3cc(Br)ccc3oc2=O)CC1,-2.9,-2.6,-7.3,-31.2,0.0,6.9,nt,nt,nt,
Cc1ccc2nc(-c3ccccc3)cn2c1,105.4*,89.1*,72.6*,85.5*,72.5*,87.7*,77.5*,88.5*,83.8*,
CCOC(=O)C1=C(C)NC(C)=C(C(=O)OC)C1c1cccc(Cl)c1Cl (stereo not drawn),-36.7,21.2,-1.2,4.6,-4.1,9.6,nt,nt,nt,
CCn1c(CNC(=O)c2ccccc2Br)nnc1SCC(=O)Nc1nncs1,1.5,10.4,11.9,-25.2,-7.0,-7.3,nt,nt,nt,
CC(=O)c1ccc(OC(=O)Cc2cccc3ccccc23)cc1,-7.4,-9.6,18.5,7.4,-2.3,-5.8,nt,nt,nt,
SMILES,TWEAK Fn14 block,Peg3 prom inh-1,HIF-2a block,TROY NFkB inh,EBV LMP1 NFkB,MITF TRPM1 inh,Peg3 prom inh-2,HIF-2a conf,HIF-1a counter,others
C[C@@H](C(=O)Nc1ccc2c(c1)OCCO2)n1c(=O)[nH]c2ccccc2c1=O,94.3*,50.0*,41.5*,83.7*,42.6*,19.4,51.2*,45.2*,77.8*,
COC(=O)c1ccc(NN=Nc2ccc(C)cc2)cc1,1.9,-87.3,2.1,-31.7,-40.4,-14.6,nt,nt,nt,
COc1ccccc1N(C(=O)CCl)c1cn(C(C)=O)c2ccccc12,73.0*,66.7*,47.7*,-12.6,28.5,63.1*,71.8*,44.2*,49.3,Mdm2 MdmX conf=103.2*
C(=NN1CCCCCC1)c1ccc2ccccc2n1,104.0*,91.0*,87.4*,86.6*,84.4*,93.2*,95.7*,96.9*,103.3*,
Cc1cc2sc3ccc(C#CC4(O)CCCCC4)cc3c(=O)c2cc1C,106.3*,98.8*,92.8*,89.6*,77.6*,96.4*,97.4*,97.2*,103.2*,Mdm2 MdmX conf=101.5*
Cc1ccc2nc(C)cc(Nc3ccc([N+](=O)[O-])cc3)c2c1,-150.8,104.2*,52.5*,-20.0,-97.9,84.4*,98.4*,12.1,95.3*,
C(=N\Nc1nc2ccccc2[nH]1)/c1ccccn1,100.3*,85.9*,73.4*,82.2*,-1.2,83.2*,75.7*,-19.4,-36.1,
COc1ccc2[nH]cc(C(=O)CCl)c2c1,56.5*,106.7*,33.2,12.3,-10.4,90.6*,97.5*,nt,nt,Mdm2 MdmX conf=102.5*
O=c1c(Cl)c(N2CCCCC2)cnn1-c1nc2ccccc2[nH]1,103.9*,88.0*,69.7*,81.8*,78.3*,63.7*,67.0*,79.3*,85.7*,
CCC1=C(CC2NCCc3ccccc32)CC2c3cc(OC)c(OC)cc3CCN2C1 (stereo not drawn),41.2,61.5*,41.0*,35.6,-1.7,69.5*,79.5*,38.7,104.0*,
CSc1nc(N)c2c3c(sc2n1)COC(C(C)C)C3 (stereo not drawn),5.7,6.6,-18.6,6.8,3.7,7.9,nt,nt,nt,
CCCCn1c(N)c(N(CC(C)C)C(=O)C2CCCN(C(=O)c3ccc(Cl)cc3)C2)c(=O)[nH]c1=O (stereo not drawn),-6.3,-7.4,3.1,10.7,7.8,0.7,nt,nt,nt,
Cc1nn(C(C)(C)C)c(C)c1/C=N/OC(=O)Nc1ccc(Cl)cc1,103.1*,96.1*,90.6*,82.5*,73.8*,78.5*,95.4*,96.1*,103.3*,Mdm2 MdmX conf=100.7*
